Reference: PubChem BioAssay (NCI)
Values joined by “and” are separate entries in the source; they are usually repeats but may differ in a detail not shown here. Equal values may be shown once. The panel holds about 83,000 compounds, 20% with a hit somewhere; the sample as a whole holds those more often.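 The endpoint reported here, percent growth, reads 100 for growth as untreated, 0 for no net growth and -100 for all cells dead.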 Unmarked numbers belong to inactive results. Active and inactive are the calls of the source. How the source made its calls: active means growth percent below 10; inactive means the rest.

test system: MDA-MB-468 breast; experiment: NCI-60 one-dose screen, 48 h (100 = growth as untreated, 0 = no growth, -100 = all killed); details: 10 µM unless noted

Compound | growth
COc1cc2c3c(n(C4CCN(C)CC4)c(=O)c2cc1OC)-c1cc2c(cc1C3=O)OCO2 | 31.6%
COC1OC(COS(=O)OC)C(O)C(O)C1OS(=O)OC (stereo unspecified) | 96.4%
COc1cc(CN)ccc1O | 99.7%
COC(=O)C(CCC(=O)CCl)N1C(=O)c2ccccc2C1=O (stereo unspecified) | 32.1%
COc1nc(N)nc2c1ncn2C1OC(CO)CC1O (stereo unspecified) | 98.5%
O=C(c1ccccc1)c1cccc(C(Br)Br)c1 | 92.5%
Cn1cc(-c2csc(-c3c[nH]c4ccc(F)cc34)n2)c2cccnc21 | -22.7% (active)
Nc1ccc(N2CCOCC2)cc1 | 96.9%
COc1ccc2c(O)c(/C=C3\N=Nc4ccccc43)oc2c1C[C@@H]1CCNC[C@H]1F | 74.4%
COc1ccc2oc(=O)cc(C(c3ccc[nH]3)c3ccc[nH]3)c2c1 | 5.5% (active)
O=C(O)c1cccc2c1Cc1cc([N+](=O)[O-])ccc1-2 | 113%
Nc1c(C(=O)Nc2ccccc2)sc2nc3c(cc12)CN(Cc1ccccc1)CC3 | 76.2%
O=C(Cn1c(=O)ccn(CCCCCCCCOc2ccc(Br)cc2)c1=O)Nc1ccc(Oc2ccc(Cl)cc2)cc1 | 34.2%
COc1ccccc1/C=N\N=C(N/N=C/c1ccccc1OC)N/N=C/c1ccccc1OC | 58.3% and 10.5%
CN1C(=O)C(=Cc2coc3ccc(Br)cc3c2=O)C(=O)N(C)C1=O | 102%
O=c1[nH]c(=O)n(Cc2ccc(F)cc2)cc1F | 102% [50 µM]
